Compound activity as filed in PubChem.
DT40 TDP1 CPT: qHTS for Inhibitors of human tyrosyl-DNA phosphodiesterase 1 (TDP1): qHTS in cells in presence of CPT; chicken DT40 Tdp1-/-;hTDP1 cells + 20 nM CPT, ATP luminescence, 48 h; Potency, µM (doses to about 46.2 µM), without a hit: at the top dose activity change, negative = growth inhibition, actives largely listed as inhibitors; 12% of 420,000 active; further: nearly all actives have a fitted effect of over 55% in size
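Chicken DT40 Tdp1-/- cells complemented with human TDP1, 400 cells/well, exposed to compounds plus 20 nM camptothecin for at least 48 h at 37 C; viability read as ATP content by CellTiter-Glo luminescence.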
KB-3-1 cytotox: qHTS assay for MDR1-selective chemotherapeutics: Primary screen using the parental adenocarcinoma cell KB-3-1. KB-3-1 viability, CellTiter-Glo ATP luminescence, 72 h. Potency, µM (titrated, usually from 46.1 µM), usual class: cytotoxic. 1.4% of 400,000 active. AID 1347075, 2019; further: nearly all actives have a fitted effect of over 60% in size
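72 h, 37 °C compound treatment of KB-3-1 parental cells; CellTiter-Glo added, 10 min, luminescence read. Data corrected against DMSO-only plates and normalized before curve fitting.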
TDP1 cell noCPT: qHTS for Inhibitors of human tyrosyl-DNA phosphodiesterase 1 (TDP1): qHTS in cells in absence of CPT; DT40 Tdp1-/- hTDP1 cells, no CPT, ATP luminescence, 48 h; Potency, µM (titrated, usually from 46.2 µM), for inactives: top-dose activity change, negative = growth inhibition, actives largely listed as inhibitors; 15% of 420,000 active; AID 686978, 2013; further: nearly all actives have a fitted effect of over 55% in size
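Growth kinetics read by CellTiter-Glo luminescence after ≥48 hr at 37 °C. Cells: DT40 Tdp1-/- stably carrying human TDP1, 400 per well, compound exposure in the absence of CPT (DMSO vehicle).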
KB-V1 cytotox: qHTS assay for MDR1-selective chemotherapeutics: Primary screen using the drug-selected MDR subline cells KB-V1. 3.4% of 400,000 active. Potency, µM (series often up to 46.1 µM), usual class: cytotoxic. KB-V1 MDR cells viability, CellTiter-Glo, 72 h; further: nearly all actives have a fitted effect of over 60% in size
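Cytotoxicity via CellTiter-Glo luminescence after 72 h compound exposure at 37 degrees C. Cells: drug-selected KB-V1 line, DMEM phenol-red free plus 10% FBS. Compounds tested at multiple concentrations; normalized data fitted to concentration-effect curves.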
HT1080-NT tox: qHTS for induction of synthetic lethality in tumor cells producing 2HG: qHTS for the HT-1080-NT fibrosarcoma cell line; HT-1080-NT fibrosarcoma viability, CellTiter-Glo ATP luminescence, 48 h; Potency, µM (series often up to 46.1 µM), without a hit: at the highest dose activity, negative = less viability, most hits filed as cytotoxic; 1.6% of 360,000 active;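 further: NT is the 2HG producing partner of a matched IDH1 knockdown line; 0% = DMSO-treated cells and -100% = media-only wells without cells; nearly all actives have a fitted effect of over 55% in size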
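750 cells/well, RPMI + 5% FBS; 2 h settle, compound pin-transfer, 48 h at 37 degrees C. CellTiter-Glo 10 min RT, luminescence. Normalized to DMSO and media-only wells.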
HT1080 IDH1KD tx: qHTS for induction of synthetic lethality in tumor cells producing 2HG: qHTS for the HT-1080-IDH1KD cell line. 2% of 360,000 active. AID 686971, 2013. HT-1080 IDH1 knockdown viability, ATP luminescence, 48 h. Potency, µM (titrated, usually from 46.1 µM), for inactives: at the top dose activity, negative = toxicity, usual class: cytotoxic;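 further: 0% = DMSO wells and -100% = cell-free medium wells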
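Luminescent ATP read-out (CellTiter-Glo, 10 min at room temperature) after 48 h compound exposure at 37 °C gave viability of IDH1-knockdown HT-1080 cells. Activity was normalised to DMSO and cell-free wells, then fitted as concentration-response curves.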
* marks the source's active call; other numbers are inactive results; i = inactive; ? = inconclusive; · = not tested or not shown; ! = a repeat was not active; [ ] = another dose, or the depositor's remark. Shown are actives, neighbours in structure and some others; about 19% of the full set was active somewhere. The call rests on the fitted dose curve; in most records, active means well fitted curve in the direction sought with a large enough effect; inconclusive means small, poorly fitted or top-dose-only effect, or another doubt; inactive means no such curve, though single readings can be large; an effect the other way counts as inactive or inconclusive. Unless noted, on the % scale 0 is the no-effect control and ±100 the full control effect; potency means the concentration at half of the fitted maximal effect.

SMILES	DT40 TDP1 CPT	KB-3-1 cytotox	TDP1 cell noCPT	KB-V1 cytotox	HT1080-NT tox	HT1080 IDH1KD tx
O=C(Nc1ccc(F)c(Cl)c1)c1cc(C2CCCCN2C(=O)C2CC2)on1 (stereo not given)	25.9µM*	i	14.6µM*	i	-4.9%	-27.0%
CCOc1ccc(NC(=O)[C@H](Cc2ccccc2)N2Cc3ccccc3C2=O)cc1	5.0%	i	-3.3%	i	·	·
Cc1ccc(C2=Nc3ccccc3NC(c3ccncc3)=N2)cc1	?	i	13µM*	i	·	·
COCCNC(=O)C1(C)CCCN(C(=O)c2ccco2)C1 (stereo not given)	-1.1%	i	-0.7%	i	8.6%	24.1%
CCCCn1c(C(C)NC(=O)CC)nc2ccccc21 (stereo not given)	23.1µM*	i	11.6µM*	i	5.5%	4.7%
Cc1ccccc1C1c2[nH]c3ccccc3c2C[C@H]2C(=O)N(c3ccccc3C(=O)NCCCN3CCOCC3)C(=O)N12 (stereo not given in full)	23.1µM*	i	16.4µM*	i	-12.8%	-9.4%
CCCc1nnc(NC(=O)CCS(=O)(=O)Cc2ccccc2)s1	?	i	?	i	?	12.2%
CCCn1c(Cc2ccccc2)n[nH]c1=S	-3.2%	i	-6.3%	i	3.8%	7.8%
CC(C)(C)N1C(=O)[C@H]2[C@@H](c3ccc(Br)cc3)N3C(=O)N(c4cccc(F)c4)C(=O)[C@@]3(Cc3ccccc3)[C@H]2C1=O	?	i	?	i	8.9%	3.5%
O=C(c1cc(COc2ccc3ncccc3c2)on1)N1CCCC1	7.31µM*	?	6.51µM*	?	20.6µM*	14.6µM*
O=C(OCC(=O)N1CCN(c2ccccc2)CC1)c1nc(Cl)ccc1Cl	6.9%	i	-28.3%	i	6.5%	2.9%
COc1ccc(C2=NC(c3ccccc3)=Nc3ccc(C)cc3N2)cc1	25.9µM*	i	20.6µM*	i	·	·
Cc1ccccc1NC(=S)N(CCN(C)C)C(C)c1ccccn1 (stereo not given)	-5.2%	i	-19.4%	16.4µM*	15.5%	9.2%
C/C=C/c1ccc(OCC(=O)O)c(OC)c1	-2.0%	i	-16.3%	i	-26.9%	11.8%
Cc1ccc(S(=O)(=O)CCC(=O)Nc2ccc(OC(F)(F)F)cc2)cc1	20.6µM*	i	?	i	·	·
CCOC(=O)C1CCN(S(=O)(=O)c2ccc3c(c2)NC(=O)C(C)C(=O)N3)CC1 (stereo not given)	-12.0%	i	23.1µM*!	?	-0.8%	-6.5%
O=C(Cn1c(=O)oc2ccccc21)Nc1ccc(Cl)cc1Cl	-21.3%	i	9.8%	i	18.3%	12.5%
CCCn1c(SCc2nc(-c3cccs3)no2)nnc1-c1ccncc1	-25.9%	i	?	?	-4.1%[9.24 µM]	-7.5%
COc1cccc(NC(=O)CN(C)C(=O)c2ccc(NC3CC3)c([N+](=O)[O-])c2)c1	-16.0%	i	?	7.31µM*	-3.1%	-5.5%
Cc1ccc(CC2SC(N=C(N)N)=NC2=O)cc1 (stereo not given)	8.6%	i	-0.7%	i	-0.9%	3.0%
Cc1cccc(-n2c(C)cc(/C=N/n3cnnc3)c2C)c1	23.1µM*	?	?	18.4µM*	-12.8%	-10.3%
Cc1ccc(NS(=O)(=O)c2ccc(Cl)c(C(=O)Nc3ccccc3-c3nc4ccccc4[nH]3)c2)cc1C	7.31µM*	?	8.2µM*	7.31µM*	6.51µM*	8.2µM*
CCOc1ccc(NC(=O)c2sc3nc(N4CCOCC4)c4c(c3c2N)CCCC4)cc1	?	i	?	i	6.7%	13.1%
Cc1cccc(NC(=O)c2ccccc2NC(=O)C2CCCCC2)c1C	-29.3%	i	?	18.4µM*	-1.4%	18.5%
Cc1ccc(NC(=O)C(=O)NCC(c2ccc3c(c2)OCO3)N2CCOCC2)cc1C (stereo not given)	13.6%	i	14.9%	i	·	·
SMILES	DT40 TDP1 CPT	KB-3-1 cytotox	TDP1 cell noCPT	KB-V1 cytotox	HT1080-NT tox	HT1080 IDH1KD tx
CC(C)c1cc(-c2nc(-c3ccc(Cl)cc3)no2)n[nH]1	20.6µM*	i	20.6µM*	i	·	·
COc1ccc2[nH]c(=O)c(CN(C(=O)c3cccc(Cl)c3)c3ccccc3C)cc2c1	?	i	?	i	·	·
O=c1c2ccccc2nc(-c2cccs2)n1-c1cccc2ccccc12	?	?	20.6µM*	23.1µM*	2.5%	1.0%
CC(=O)N=C1C=CC(=CN(O)C(C)(C)Cc2ccccc2)C=C1	-10.9%	i	-23.7%	?	6.1%	7.6%
Cc1nn(-c2ccc(N3CCOCC3)nn2)c(C)c1CCC(=O)Nc1ccc(F)cc1	-4.1%	i	16.4µM*	i	7.0%	3.4%
CNS(=O)(=O)c1cccc(C(=O)OCc2cc(=O)n3cc(Br)ccc3n2)c1	?	i	?	i	-0.5%	3.8%
O=C1CCCN1CCCNc1nc(NCc2ccccc2)nc2ccsc12	18.4µM*	i	18.4µM*	?	-7.6%	-11.3%
CC1CCc2sc(C(=O)NNS(=O)(=O)c3ccc(F)c(F)c3F)cc2C1 (stereo not given)	?	i	?	i	-10.2%	-24.0%
COc1cccc(NC(=O)c2cccs2)c1	-17.3%	i	0.9%	i	-3.1%	-0.8%
CCOC(=O)c1cccc(NC(=O)COc2ccc([N+](=O)[O-])cc2)c1	?	i	?	23.1µM*	4.8%	5.2%
Cc1ccc(Nc2nnc(-c3ccc(C)c(S(=O)(=O)N4CCN(C)CC4)c3)c3ccccc23)c(C)c1	7.31µM*	i	6.51µM*	i	·	·
CC1CCCCN1c1cc(C#N)c(C#N)cc1[N+](=O)[O-] (stereo not given)	18.4µM*	i	-23.5%	i	5.0%	25.9%
O=C(NC(=S)NCC1CCCO1)c1ccc([N+](=O)[O-])cc1 (stereo not given)	5.8%	i	-2.2%	?	4.5%	14.0%
COCCOC(=O)c1ccc(NC(=O)COc2ccc([N+](=O)[O-])cc2)cc1	-27.6%	i	?	i	-13.0%	-16.7%
